Data as given in PubChem BioAssay (EPA / NIEHS).
Results filed as inconclusive are left out. Active and inactive are the calls of the source. Rule for the calls: active = hit-call score of the fitted dose curve at least 0.9, where 1 is the maximum; inconclusive = response in the unintended direction; inactive = score below 0.9.

Key:
[1] = target: Retinoic acid receptor alpha (Homo sapiens) (UniProt P10276); assay: NVS_NR_hRARa_Agonist: NovaScreen (NVS) Nuclear Receptor Binding Assay for human Retinoic Acid Alpha Receptor Agonism (RAR) (AID 2283361)
In short: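 Cell-free TR-FRET binding read-out with extracted human RARα protein, read 2 h after compound addition. Gain of signal scored against DMSO baseline. Primary screen at a single 25 uM in duplicate; actives then retested in concentration series.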

[2] = target: human Thyroid Receptor Alpha (TRa), THRA (gene 7067) (UniProt P10827); assay: NVS_NR_hTRa_Antagonist: NovaScreen (NVS) Nuclear Receptor Binding Assay for human Thyroid Receptor Alpha Antagonism (TRa) (AID 2283362);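 note: activity is loss of signal relative to DMSO baseline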
In short: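 Chemicals were first screened in duplicate at 25 uM, then actives were retested in concentration series. Binding to the extracted receptor was measured 1 h after dosing by AlphaLISA chemiluminescence, with decreased signal versus DMSO scored as activity.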

Retinoic acid receptor alpha (Homo sapiens), sequence (P10276 whole entry, looked up): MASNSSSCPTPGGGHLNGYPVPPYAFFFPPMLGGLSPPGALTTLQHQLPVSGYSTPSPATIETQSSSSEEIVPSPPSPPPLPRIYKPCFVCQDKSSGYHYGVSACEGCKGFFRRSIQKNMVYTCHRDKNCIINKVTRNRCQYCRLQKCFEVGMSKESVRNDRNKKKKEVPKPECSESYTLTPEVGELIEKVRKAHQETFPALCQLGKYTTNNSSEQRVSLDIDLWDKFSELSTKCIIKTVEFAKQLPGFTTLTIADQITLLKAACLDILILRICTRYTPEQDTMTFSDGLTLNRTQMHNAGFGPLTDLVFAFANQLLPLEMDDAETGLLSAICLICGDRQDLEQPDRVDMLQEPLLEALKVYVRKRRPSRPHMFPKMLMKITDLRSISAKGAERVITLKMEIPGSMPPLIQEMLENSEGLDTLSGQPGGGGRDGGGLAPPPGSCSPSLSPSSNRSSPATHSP
human Thyroid Receptor Alpha (TRa), THRA (gene 7067), sequence (P10827 whole entry, looked up): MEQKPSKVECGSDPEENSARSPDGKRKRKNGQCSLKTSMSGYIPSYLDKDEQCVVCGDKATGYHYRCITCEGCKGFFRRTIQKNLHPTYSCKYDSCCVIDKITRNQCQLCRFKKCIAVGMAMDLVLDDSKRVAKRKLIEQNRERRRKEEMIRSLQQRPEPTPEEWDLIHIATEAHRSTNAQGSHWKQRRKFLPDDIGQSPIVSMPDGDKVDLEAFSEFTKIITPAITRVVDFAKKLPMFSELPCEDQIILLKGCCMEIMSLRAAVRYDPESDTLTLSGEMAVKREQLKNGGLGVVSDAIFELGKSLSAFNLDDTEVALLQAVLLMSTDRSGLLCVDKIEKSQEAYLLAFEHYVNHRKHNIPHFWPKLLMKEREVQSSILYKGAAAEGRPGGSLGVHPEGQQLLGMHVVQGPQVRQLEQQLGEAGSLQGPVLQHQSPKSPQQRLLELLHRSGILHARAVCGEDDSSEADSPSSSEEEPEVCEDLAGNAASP

## O=C(N[C@H]1CN2CCC1CC2)c1ccc2c(c1)OCCO2
[1]
  outcome: inactive

## CCC[CH2][Sn]([Cl])([Cl])[CH2]CCC
[1]
  AC50: 38 µM (active)

## O=S1(=O)OC(c2cc(Br)c(O)c(Br)c2)(c2cc(Br)c(O)c(Br)c2)c2ccccc21
[2]
  AC50: 4.18 µM (active)

## O=C(O)C1(c2ccc3c(c2)OC[C@H](Cc2ccc(-c4ccccc4)cc2)[C@H]3O)CCCC1
[1]
  outcome: inactive
